This note sets out measurements from PubChem BioAssay (EPA / NIEHS).

Calls of active or inactive are those of the source. Rule for the calls: active = hit-call score of the fitted dose curve at least 0.9, where 1 is the maximum; inactive = score below 0.9.

What is called AC50 is the concentration at which the activity in the assay is half-maximal.

Read-out in the experiment: Collagen III, COL3A1 (gene 1281)
The experiment can be described thus: BSK_hDFCGF_CollagenIII: BioMAP Diversity Plus: hDFCGF Assay for Collagen III Biomarker Activity (AID 2283056). The conditions noted are these: primary human foreskin fibroblasts; actives raise or lower the signal. The method, then: BSK_hDFCGF is a cell-based, multiplexed-readout assay that uses foreskin fibroblast, a human skin primary cell, with measurements taken at 24 hours after chemical dosing in a 96-well plate.BSK_hDFCGF_CollagenIII is an assay component measured in the BSK_hDFCGF assay. It measures Collagen antibody related to regulation of gene expression using ELISA technology.Data from the assay component BSK_hDFCGF_CollagenIII was analyzed into 1 assay endpoint. This assay endpoint, BSK_hDFCGF_CollagenIII, was analyzed with bidirectional fitting relative to DMSO as the negative control and baseline of activity. Using a type of binding reporter, gain or loss-of-signal activity can be used to understand changes in the signaling as they relate to the gene COL3A1. Furthermore, this assay endpoint can be referred to as a primary readout, because this assay has produced multiple assay endpoints where this one serves a signaling function. To generalize the intended target to other relatable targets, this assay endpoint is annotated to the cell adhesion molecules intended target family, where the subfamily is collagen.
The levels of cell surface (or secreted, indicated by the prefix "s") biomarker endpoints were measured by ELISA. Overt cytotoxicity to cells in confluent adherent cultures (all systems other than the BT system) was assessed by measuring total protein levels using sulforhodamine B (SRB) staining in parallel cultures at the time of biomarker measurements, indicated as SRB endpoints. For proliferation assays for adherent cell types, individual cell types are cultured at sub-confluence and relative cell numbers quantified by SRB staining at time points optimized for each system (48 h: 3C and CASM3C systems; 72 h: BT and HDF3CGF systems; 96 h: SAg system). SRB was performed by staining cells with 0.1% SRB after fixation with 10% TCA and reading wells at 560 nm.Viability and proliferation of PBMC (T cells) was quantified by Alamar Blue reduction for the SAg and BT systems. For PBMC viability (referred to as PBMC Cytotoxicity within the assay endpoint names), cells were plated (75,000/well in a 96-well plate) and then chemical samples added for 1 h before addition of activators, SEB and TSST-1 (20 ng/mL final concentration each). Cells were incubated for 90 h. Then, Alamar Blue (20 uL/well) (Invitrogen, Cat DAL1100) was added for 6 h, and the plates were read with a fluorescence microplate reader at 546/580 nm (excitation/emission). For PBMC proliferation, cells were plated and activated as above but incubated for only 16 h prior to addition of Alamar Blue. Plates were read after 6 h.
As to `CC(C)N1C(=O)N(c2ccccc2)CSC1=NC(C)(C)C`, the AC50 is 26.7 µM (active). The same measure, in the same setting: in the case of `CC(C)=CC1C(C(=O)OCc2coc(Cc3ccccc3)c2)C1(C)C` (stereo not given) it was 12.2 µM (active). In the case of `O=P(O)(O)CCCl`, the outcome was inactive. Consider `CC(C)Nc1nc(Cl)nc(NC(C)C)n1`, for which the outcome was inactive.

Turning to `COCC(C)N(C(=O)CCl)c1c(C)csc1C` (stereo not given), the outcome was inactive. Turning to `Nc1cnn(-c2ccccc2)c(=O)c1Cl`, the outcome was inactive. On to `CC(C)(C)C(=O)C(Oc1ccc(Cl)cc1)n1cncn1` (stereo not given), for which the result was inactive.

With `CCN(CC)C(=O)C(C)Oc1cccc2ccccc12` (stereo not given), the AC50 was 0.148 µM (active). As for `O=C1C2CC=CCC2C(=O)N1SC(Cl)(Cl)Cl` (stereo not given), the AC50 was 6.44 µM (active). Turning to `CC1(C)CCC(=Cc2ccc(Cl)cc2)C1(O)Cn1cncn1` (stereo not given), the result was inactive. As to `CCN(CC)c1nc(C)cc(OP(=S)(OC)OC)n1`, the outcome was inactive.

With `COP(=S)(OC)SCn1nnc2ccccc2c1=O`, the result was inactive. For the compound `COCC(=O)N(c1c(C)cccc1C)C(C)C(=O)OC` (stereo not given), the outcome was inactive. As to `CCCN(CC)CC1COC2(CCC(C(C)(C)C)CC2)O1` (stereo not given), the AC50 is 1.25 µM (active). As for `O=c1n(Cl)c(=O)n(Cl)c(=O)n1Cl`, the outcome was inactive. `CCNC(=O)NC(=O)C(C#N)=NOC`: the outcome was inactive. On to `CCOC(=O)C(C)OC(=O)c1cc(Oc2ccc(C(F)(F)F)cc2Cl)ccc1[N+](=O)[O-]` (stereo not given), for which the AC50 was 6.41 µM (active). `Clc1cccc(C(Cl)(Cl)Cl)n1`: the outcome was inactive. As for `CC1(C)C(C(=O)OC(C#N)c2cccc(Oc3ccccc3)c2)C1(C)C` (stereo not given), the outcome was inactive. Turning to `Cc1cnc(C2=NC(C)(C(C)C)C(=O)N2)c(C(=O)O)c1` (stereo not given), the result was inactive. Still for that read-out and setting: in the case of `COC(=O)NS(=O)(=O)c1ccc(N)cc1` it was “inactive”. As for `Cn1c(-c2ccccc2)cc(-c2ccccc2)[n+]1C`, the AC50 was 10.1 µM (active).

As to `CNC(=O)N(C)c1nnc(C(C)(C)C)s1`, the outcome was inactive.

Consider `COc1cc(OC)nc(NC(=O)NS(=O)(=O)c2ncccc2OCC(F)(F)F)n1`, for which the result was inactive. Same read-out and setting: for `Clc1nc(Cl)nc(Nc2ccccc2Cl)n1` the value was “inactive”.

With `CS(=O)(=O)c1cc(C(F)(F)F)ccc1C(=O)c1cnoc1C1CC1`, the outcome was inactive. `Cc1c(COC(=O)[C@@H]2[C@H](/C=C(\Cl)C(F)(F)F)C2(C)C)cccc1-c1ccccc1`: the outcome was inactive. As for `N#Cc1c(Cl)cccc1Cl`, the outcome was inactive. For the compound `O=C(O)c1c(Cl)ccc2cc(Cl)cnc12`, the result was inactive.

As to `CS(=O)(=O)c1ccc(C(=O)C2C(=O)CCCC2=O)c([N+](=O)[O-])c1`, the result was inactive. Turning to `Cc1ccc(N=CN(C)C=Nc2ccc(C)cc2C)c(C)c1`, the AC50 is 13.3 µM (active).

`CC(C)N1C(=O)c2ccccc2NS1(=O)=O`: the AC50 was 0.144 µM (active). As to `CO/N=C(/C1=NOCCO1)c1ccccc1Oc1ncnc(Oc2ccccc2Cl)c1F`, the outcome was inactive. In the case of `Nc1c(Cl)c(F)nc(OCC(=O)O)c1Cl`, the outcome was inactive. For the compound `CCOc1cc(C(C)(C)C)ccc1C1COC(c2c(F)cccc2F)=N1` (stereo not given), the AC50 is 5.45 µM (active). For `CC1(C)CON(Cc2ccccc2Cl)C1=O`, the result was inactive.

With `CSC(=O)c1c(C(F)F)nc(C(F)(F)F)c(C(=O)SC)c1CC(C)C`, the outcome was inactive.

As for `N#CN=C1SCCN1Cc1ccc(Cl)nc1`, the result was inactive. In the case of `O=C(Nc1ccccc1-c1ccc(Cl)cc1)c1cccnc1Cl`, the result was inactive. For `CN=C=S`, the outcome was inactive.
